# Sampled rows, rich in hits. Any-hit rate of the full collection: about 32%.
# CYP2C19 act – human CYP2C19 activators, primary screen, biochemical, luminescence. recombinant CYP2C19, luciferin-H EGE luminescence; hits give high values; 0 = fully inhibited enzyme, 1 = untreated enzyme. 96,000 tested, under 10 active. AID 1025, 2008. activation factor at 5 µM;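 active means activation factor of at least 2 at 5 µM in the primary screen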;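 further: 0 = wells with 2.5 mM tranylcypromine and 1 = vehicle-only wells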
# CYP2C9 act – human CYP2C9 activators, primary screen, biochemical, luminescence; 96,000 compounds, 1.4% hits; activation factor at 5 µM; Cytochrome P450 2C9 (Homo sapiens), P11712; recombinant CYP2C9, luciferin-H conversion; hits give high values; factor 1 = untreated enzyme, 0 = blocked;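 active means activation factor of 2 or more for CYP2C9 at a 5 µM dose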;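 further: 0 = sulfaphenazole-blocked wells and 1 = vehicle-only wells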
# Target sequence (P11712 whole entry, looked up): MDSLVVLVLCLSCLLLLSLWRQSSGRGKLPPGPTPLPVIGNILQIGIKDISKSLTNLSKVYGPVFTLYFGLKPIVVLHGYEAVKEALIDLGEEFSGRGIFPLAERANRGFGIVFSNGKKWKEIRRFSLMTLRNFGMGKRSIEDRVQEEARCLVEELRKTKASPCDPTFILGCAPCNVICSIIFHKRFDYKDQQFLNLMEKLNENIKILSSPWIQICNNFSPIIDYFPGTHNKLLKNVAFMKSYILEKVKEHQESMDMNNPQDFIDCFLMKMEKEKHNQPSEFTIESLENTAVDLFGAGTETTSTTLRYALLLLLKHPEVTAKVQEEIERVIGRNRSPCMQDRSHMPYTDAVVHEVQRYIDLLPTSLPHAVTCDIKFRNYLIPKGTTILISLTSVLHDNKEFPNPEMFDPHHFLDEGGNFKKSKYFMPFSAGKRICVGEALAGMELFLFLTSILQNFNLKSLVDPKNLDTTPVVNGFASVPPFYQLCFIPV
# PostGolgi yeast – phenotypic screen on post-Golgi transport, primary screen; post-Golgi transport phenotypic cell assay; inhibition, % at 10 µM; 98,000 compounds, 0.9% hits;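 further: yeast cells grown in 1536-well plates; yeast grown about 18 h at 30C before absorbance read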
# CYP2C19 inhib – blockers of cytochrome P450 2C19 activity – biochemical, luminescence, ADME assay, primary screen. inhibition, % at 5 µM. 96,000 compounds, 21% hits. P33261. CYP2C19 Supersomes, luciferin-H EGE luminescence, 30 min;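 active means CYP2C19 inhibition above a set limit at 5 µM in the primary screen, cut at about 50% in these data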;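 further: plate controls were negative control wells for no effect and 2.5 mM tranylcypromine positive control for full effect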
# PostGolgi ctrl – growth inhibition of yeast control strain, primary screen, counter-screen for post-Golgi transport modulator project; AID 738, 2007; inhibition, % at 10 µM; efflux-deficient yeast background strain, growth absorbance A615, 16 h; 98,000 compounds, 5% hits
# CYP2C9 inhib – blockers of cytochrome P450 2C9 activity – biochemical, luminescence, ADME assay, primary screen; CYP2C9 Supersomes, luciferin-H conversion; inhibition, % at 5 µM; 96,000 compounds, 20% hits; AID 777, 2007;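 active means blocking of liver enzyme CYP2C9 beyond about 50% at 5 µM, limit read from the data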
# * hit, by the source's call; . = not tested or not shown. Unless noted, no stated cut-off is given here; in the data, active means inhibition above about 30%; inactive means the rest.
SMILES,CYP2C19 act,CYP2C9 act,PostGolgi yeast,CYP2C19 inhib,PostGolgi ctrl,CYP2C9 inhib
CC(C)OC(=O)c1c(NC(=O)c2cnn3c2NC(c2ccccc2)CC3C(F)F)sc2c1CCCC2 (stereo not given),1,1.1,28.0,-1.6,-3.8,-9.1
COc1ccc(NC(=O)N(Cc2ccc(C)cc2)Cc2cccnc2)c(OC)c1,0,0.1,-12.9,97.4*,8.0,90.0*
CCCn1nnnc1-c1ccc(Cl)cc1,0.8,1,-1.1,21.7,-0.5,-0.9
CCc1ccc(NC(=O)N(C2CCCCC2)C(C)c2cccnc2)cc1 (stereo not given),0.8,0.8,106.5*,17.0,95.2*,15.7
N#C/C(=C1/CCCCCN1)c1nnc2n1CCCCC2,1,1,5.8,1.9,13.8,-3.8
O=C(CSCc1ccc(Cl)cc1)Nc1ccccc1C(=O)N1CCOCC1,0.9,0.8,-1.2,14.5,6.8,20.6
CCCCC(=O)Nc1ccc(NC(=O)c2cccnc2)cn1,0.9,0.7,11.9,8.2,-8.0,28.7
Cc1onc(-c2ccccc2)c1C(=O)NCCc1ccc(S(N)(=O)=O)cc1,0.9,1,4.2,5.6,-3.6,-1.5
COc1ccc2oc(=O)c(C(=O)n3ccc(C)n3)cc2c1,0.9,0.9,-0.2,5.2,12.5,5.2
O=S(=O)(NC1CCCCC1)c1cccc(-c2nnc(-c3ccccc3)o2)c1,0.7,0.2,17.2,29.1,31.5*,84.4*
Cc1ccccc1-c1nc(CS(=O)(=O)CC(=O)N2CCc3ccccc32)c(C)o1,.,.,5.3,.,2.7,.
Cc1nc2ccc(S(=O)(=O)NC(C(=O)N3CCn4c3nc3ccccc34)C(C)C)cc2s1 (stereo not given),1,0.9,-0.4,2.4,-1.2,11.4
C=CCSC1=C(C#N)C(c2ccc(OCC)cc2)CC(=O)N1 (stereo not given),0.2,0.4,-12.9,81.7*,5.2,64.8*
O=C1[C@@H]2[C@H](C(=O)N1Cc1ccco1)[C@H]1C=C[C@@H]2C1,0.8,0.8,-4.7,21.6,-2.1,18.9
O=C(NCC(=O)N(CCc1ccccc1)C(C(=O)NC1CCCC1)c1cccnc1)c1ccco1 (stereo not given),0.5,0.5,3.7,53.7*,9.9,51.6*
COc1cccc(-n2c(SC)nnc2-c2c[nH]c3ccccc23)c1,0.4,0.7,-4.2,62.0*,14.1,33.6
COc1ccc(C2C(C#N)=C(N)Oc3cc(C)n(Cc4ccco4)c(=O)c32)cc1 (stereo not given),0.8,0.3,3.9,16.8,1.5,68.3*
CCOC(=O)c1ccc2nc(C)c3c(c2c1)OC(C)C3 (stereo not given),0.9,0.9,-4.7,12.7,8.2,12.1
CCCCC(=O)NC(Nc1ccc(C)cn1)(C(=O)OCC)C(F)(F)F (stereo not given),0.3,0.8,3.3,65.6*,17.4,17.8
O=C(Cc1ccc(-n2c(=S)[nH]c3ccccc3c2=O)cc1)N1CCC(N2CCCCC2)CC1,1,0.1,-14.6,-2.4,-0.6,92.0*
CCOC(=O)C1CCN(C(=O)Cn2cc3c(n2)CCC(C)C3)CC1 (stereo not given),0.6,1,-9.6,39.2,4.5,0.4
COc1ccccc1C1C(C#N)=C(N)Oc2cc(C)n(CCCn3ccnc3)c(=O)c21 (stereo not given),0.1,0,9.2,90.0*,-0.1,100.0*
C=CCn1c(SCc2ccc(Cl)cc2)nc2c1c(=O)[nH]c(=O)n2C,0.5,0.7,19.3,45.4,14.6,32.7
O=C(Nc1ccc(C(=O)Oc2ccccc2)c(O)c1)c1ccco1,0.6,0.6,-1.9,41.3,26.2,42.2
COc1ccc(-c2cnc(N)nc2-c2ccc(OC)cc2O)cc1,0.7,0.8,-5.9,28.1,28.2,18.8
SMILES,CYP2C19 act,CYP2C9 act,PostGolgi yeast,CYP2C19 inhib,PostGolgi ctrl,CYP2C9 inhib
Cn1cc(CC(=O)N2CCN(c3ccccc3F)CC2)c2ccccc21,0,1.6,-2.8,99.6*,5.8,-64.6
COc1ccc(N2C(=O)CC(Nc3ccc(C)cc3)C2=O)cc1 (stereo not given),0.9,0.3,0.8,13.8,5.8,74.4*
COc1ccc(C(c2nnnn2CC2CCCO2)N2CCN(c3cccc(C)c3C)CC2)cc1 (stereo not given),0.8,0.3,1.8,21.1,6.7,65.6*
COc1ccc(NCc2nnc(SCC(=O)Nc3cccc(C)c3)o2)cc1,0.3,0.4,21.1,71.6*,10.1,59.0*
CC(=O)N1N=C(c2ccncc2)OC12CCCC2,0.5,1,-0.5,47.5,1.5,3.0
Cc1cc(NC(=O)CSc2ccc3ccccc3c2)no1,0.5,0.2,0.8,50.5*,1.2,79.0*
NC(=O)c1ccc(C(F)(F)F)n(Cc2ccc(Cl)cc2)c1=O,0.5,0.8,-2.5,50.8*,20.3,22.4
Cc1ccc(NC(=O)c2cc(S(=O)(=O)N3CCCCC3)cs2)cc1,0.8,0.3,0.7,19.2,6.3,68.2*
O=C(Cc1cccs1)Nc1cccc(-c2nc3ccccc3o2)c1,0.7,0.3,-13.2,27.2,-3.1,66.7*
COc1ccccc1Nc1nc(-c2sc(NC(=O)c3cccc(Cl)c3)nc2C)cs1,0.7,0.5,-9.6,27.9,16.1,49.4
CC(C)n1c(CCCO)nc2ccccc21,1,1.1,.,3.9,.,-15.0
N#CC1=C(N2CCCCC2)c2cc3c(n2C1=O)CCCC3,0.5,0.5,-13.1,45.1,25.8,45.9
Cc1[nH]c2ccccc2c1C(=O)CSc1nc2ccccc2c(=O)n1CCCN1CCOCC1,0.3,0.1,-0.2,73.0*,36.4*,85.2*
Cc1cc(/C=N/n2cnnc2)c(C)n1-c1cccc(Cl)c1,0,0,13.9,99.4*,6.8,95.2*
CCNC(=O)CN(c1ccccc1)S(=O)(=O)c1ccc(Cl)cc1,0.3,0.7,-0.2,68.9*,5.7,33.1
O=C(CCn1c(=O)sc2ccccc21)Nc1nccs1,0.2,1.1,0.8,83.7*,2.4,-9.1
Cc1ccc(OCCSc2cc(C)nc(N)n2)cc1,0.3,0.8,-3.5,72.1*,-1.1,24.7
O=C1NC2c3ccccc3C(=O)N2c2c1cnn2-c1ccccc1 (stereo not given),.,.,4.6,.,7.5,.
CCCc1nnc2n1N=C(c1ccc(OC)c(OC)c1)CS2,.,.,6.2,.,6.9,.
